The values that follow come from PubChem BioAssay (NCI).

About 83,000 compounds went through this panel and 20% of them were active in at least one assay; those are over-represented in the sample as a whole.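 Compound tested at a single concentration for 48 hours in 96-well plates; a percent growth value below 10 was scored as active.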 Values without a mark were called inactive. Activity calls are given as the source filed them. *1 amine or outer side, *2 acyl side, *3 side chain or, on linkers, in order; H or OH if unused. Where a SMILES comes first, the peptide text is derived from it. [ ]: non-standard residue; d: D form. The star is where a group is joined. X5 = CCC(=O)CC1CC(C)CC(C(=O)[*:2])N1[*:1]; X4 = CCCCCCCCC(C)C(=O)*; Aib = CC(C)(N)C(=O)O; X6 = CC(CN(C)CCO)N*

Test in all cases: NCI-60 one-dose screen, 48 h (100 = growth as untreated, 0 = no growth, -100 = all killed)
One assay concerns DU-145 prostate. To be noted: 10 µM unless noted.
The next assay concerns K-562 leukemia. To be noted: 10 µM unless noted.
A further assay has as its system MALME-3M melanoma. To be noted: 10 µM unless noted.
In the next assay the test system is MDA-MB-231 breast. The settings on record: 10 µM unless noted.
A further assay relates to RXF 393 renal. The settings on record: 10 µM unless noted.
A further assay has as its system SF-268 CNS. To be noted: 10 µM unless noted.
For another assay, the system named is SF-295 CNS. The settings on record: 10 µM unless noted.
A further assay deals with SF-539 CNS. To be noted: 10 µM unless noted.
The subject of the next assay is UACC-257 melanoma. To be noted: 10 µM unless noted.
The test system of another assay is HCT-15 colon. To be noted: 10 µM unless noted.
The subject of a further assay is HT29 colon. The settings on record: 10 µM unless noted.
For another assay, the system named is SNB-75 CNS. The settings on record: 10 µM unless noted.
For another assay, the system named is SNB-19 CNS. The settings on record: 10 µM unless noted.
In another assay the test system is U251 CNS. The settings on record: 10 µM unless noted.
The next assay concerns PC-3 prostate. To be noted: 10 µM unless noted.
The test system of another assay is SK-MEL-5 melanoma. To be noted: 10 µM unless noted.
For the next assay, the system named is UACC-62 melanoma. The settings on record: 10 µM unless noted.
A further assay has as its system SK-MEL-28 melanoma. The settings on record: 10 µM unless noted.
The subject of another assay is LOX IMVI melanoma. The settings on record: 10 µM.

As to `CCOC(=O)C1(C)CCCC1N` (stereo not given), the growth is 108% in the assay on DU-145 prostate; 101% with K-562 leukemia; 101% in the assay on MALME-3M melanoma; 97% in the assay on MDA-MB-231 breast; 104% in the assay with RXF 393 renal; 92.4% with SF-268 CNS. The growth was 105% in the assay with SF-295 CNS; 103% in the assay with SF-539 CNS; 113% with UACC-257 melanoma; 108% with HCT-15 colon; 116% with HT29 colon; 86.3% in the assay with SNB-75 CNS. Also, the growth in the assay with SNB-19 CNS was 93.6%; with U251 CNS, 110%; in the assay on PC-3 prostate, 104%; with SK-MEL-5 melanoma, 98%; with UACC-62 melanoma it was 91.6%; in the assay with SK-MEL-28 melanoma, 109%.

Take `[Cl-].[Rh+3].c1ccc(-c2ccnc3c2ccc2c(-c4ccccc4)ccnc23)cc1.c1ccc(-c2ccnc3c2ccc2c(-c4ccccc4)ccnc23)cc1.c1ccc(-c2ccnc3c2ccc2c(-c4ccccc4)ccnc23)cc1`: the growth is 126% in the assay with DU-145 prostate; 34.7% in the assay with K-562 leukemia; 94.3% in the assay with MALME-3M melanoma; 93.6% in the assay with MDA-MB-231 breast; 22.1% with RXF 393 renal; 95% in the assay on SF-268 CNS. Also, the growth in the assay on SF-295 CNS was 69.5%; in the assay with SF-539 CNS it was -5.79% (active); with UACC-257 melanoma it was 63.6%; with HCT-15 colon it was 106%; in the assay with HT29 colon, 99%; in the assay with SNB-75 CNS, 102%. The growth in the assay on SNB-19 CNS was 57.5%; with U251 CNS, 30.8%; with PC-3 prostate it was 75.5%; in the assay on SK-MEL-5 melanoma it was -38.1% (active); in the assay with UACC-62 melanoma it was 97.7%; in the assay with LOX IMVI melanoma, 88.7%.

With `CCCCCCCCC(C)C(=O)N1CCCC1C(=O)N1C(CC(=O)CC)CC(C)CC1C(=O)NC(C)C(=O)NC(C)(C)C(=O)NC(C)(C)C(=O)NC(C(=O)NC(C)C(=O)NC(C)(C)C(=O)NC(C)(C)C(=O)NC(C)CN(C)CCO)C(C)CC` (stereo not given) (X4-P[X5]A[Aib][Aib]IA[Aib][Aib]-X6; configuration not given here), the growth was -84.4% (active) in the assay with DU-145 prostate; -52.1% (active) with K-562 leukemia; 13.5% with MALME-3M melanoma; -94.1% (active) in the assay with MDA-MB-231 breast; -56.5% (active) with RXF 393 renal; -15.4% (active) in the assay on SF-268 CNS. Also, the growth was -26.2% (active) with SF-295 CNS; -77% (active) in the assay with SF-539 CNS; -72.1% (active) in the assay with UACC-257 melanoma; -70.8% (active) in the assay with HCT-15 colon; -84.2% (active) in the assay on HT29 colon; -23.8% (active) in the assay with SNB-75 CNS. In addition, the growth with SNB-19 CNS was 1.03% (active); in the assay on PC-3 prostate, -7.35% (active); with SK-MEL-5 melanoma it was -85.3% (active); in the assay on UACC-62 melanoma, -66.1% (active); with LOX IMVI melanoma, -69.5% (active).

Consider `Cc1ccccc1N=C(N)Nc1ccccc1C` (tested in a mixture with another compound), for which the growth with DU-145 prostate was 84.3%; in the assay on K-562 leukemia it was 85.8%; in the assay with MALME-3M melanoma, 102%; in the assay on MDA-MB-231 breast it was 68.5%; in the assay with RXF 393 renal, 94.7%; with SF-268 CNS, 72.2%. In addition, the growth is 104% in the assay with SF-295 CNS; 72.4% in the assay on SF-539 CNS; 97.5% in the assay with UACC-257 melanoma; 66.5% with HCT-15 colon; 97.3% with HT29 colon; 99.5% in the assay on SNB-75 CNS. Further, the growth with SNB-19 CNS was 89.1%; in the assay on U251 CNS, 84%; with PC-3 prostate it was 70.7%; with SK-MEL-5 melanoma, 73.1%; with UACC-62 melanoma, 90.5%; in the assay with LOX IMVI melanoma, 93%. Moreover, the growth with SK-MEL-28 melanoma is 105%.

Consider `O=C(NNc1ccccc1)OCc1ccccc1`, for which the growth in the assay with DU-145 prostate was 69.1%; in the assay with K-562 leukemia, 3.91% (active); in the assay with MALME-3M melanoma it was 121%; with MDA-MB-231 breast it was 74.4%; in the assay with RXF 393 renal, 119%; with SF-268 CNS, 63%. The growth was 58% in the assay on SF-295 CNS; 97.1% in the assay with SF-539 CNS; 92.4% in the assay on UACC-257 melanoma; 73% in the assay on HCT-15 colon; 97.7% in the assay on HT29 colon; 114% in the assay on SNB-75 CNS. In addition, the growth in the assay with SNB-19 CNS is 97.5%; in the assay with U251 CNS it was 80.4%; in the assay with PC-3 prostate, 54.1%; in the assay on SK-MEL-5 melanoma, 101%; with UACC-62 melanoma, 28.1%; in the assay with LOX IMVI melanoma, 20.8%. Besides, the growth in the assay on SK-MEL-28 melanoma was 105%.

With `S=C(SSC(=S)N1CCOCC1)N1CCOCC1`, the growth in the assay with DU-145 prostate is 109%; with K-562 leukemia, 56.2%; in the assay on MALME-3M melanoma, 101%; with MDA-MB-231 breast, 104%; with RXF 393 renal it was 102%; in the assay with SF-268 CNS it was 101%. Besides, the growth in the assay on SF-295 CNS is 107%; with SF-539 CNS, 96.4%; in the assay with UACC-257 melanoma it was 64%; in the assay with HCT-15 colon, 91.2%; with SNB-75 CNS, 104%; in the assay on SNB-19 CNS, 111%. In addition, the growth in the assay on U251 CNS is 58.1%; in the assay with PC-3 prostate, 77.6%; in the assay with UACC-62 melanoma, 68.7%; with LOX IMVI melanoma it was 78.9%; with SK-MEL-28 melanoma, 106%.

`O=C(c1ccccc1)C(O)C(Br)(CBr)c1ccccc1` (stereo not given): the growth in the assay with DU-145 prostate is 87.1%; in the assay on K-562 leukemia, 50.8%; in the assay with MALME-3M melanoma, 99.9%; with MDA-MB-231 breast it was 91.6%; with RXF 393 renal it was 105%; with SF-268 CNS it was 98.8%. The growth is 103% in the assay with SF-295 CNS; 107% with SF-539 CNS; 72.5% in the assay with UACC-257 melanoma; 86.5% with HCT-15 colon; 99.5% in the assay with SNB-75 CNS; 90.5% in the assay on SNB-19 CNS. Moreover, the growth in the assay with U251 CNS was 81.7%; in the assay on PC-3 prostate, 70.2%; in the assay with SK-MEL-5 melanoma, 85.6%; in the assay with UACC-62 melanoma, 65.3%; in the assay with LOX IMVI melanoma, 46.6%; in the assay with SK-MEL-28 melanoma, 101%.

In the case of `c1csc(-c2[nH]nc3c2CCc2ccccc2-3)c1`, the growth with DU-145 prostate was 103%; in the assay on K-562 leukemia it was 114%; with MALME-3M melanoma, 79.3%; in the assay with MDA-MB-231 breast, 37.2%; in the assay on RXF 393 renal it was 94.7%; in the assay with SF-268 CNS it was 101%. Also, the growth with SF-295 CNS is 91.7%; in the assay on SF-539 CNS it was 82.1%; in the assay on UACC-257 melanoma it was 98.6%; in the assay on HCT-15 colon it was 30.7%; with HT29 colon it was 92.4%; with SNB-75 CNS, 55.6%. In addition, the growth in the assay with SNB-19 CNS is 70.3%; with U251 CNS, 78.1%; in the assay on PC-3 prostate it was 81.7%; with SK-MEL-5 melanoma, 84.8%; in the assay with UACC-62 melanoma, 90%; in the assay with LOX IMVI melanoma it was 97.5%. In addition, the growth with SK-MEL-28 melanoma was 104%.
